Results taken from PubChem BioAssay AID2006 (Sanford-Burnham Center for Chemical Genomics, 2009).
The campaign covered roughly 290,000 compounds. About 1,000 (0.34%) were called active. No stated cut-off is given here; in the data, active means inhibition above about 50% (passing the limit was not always enough); inconclusive means no clear call, values can overlap the other calls. Only a selection was taken, and actives are over-represented in it overall.

Target: SUMO-conjugating enzyme UBC9 (Homo sapiens) (UniProt P63279)
Assay: blockers of SAE1/SAE2–UBC9 SUMO transfer – biochemical, HTRF, uHTS, primary screen (AID 2006)
Conditions: HTRF SUMOylation assay, SAE1/SAE2 + UBC9, in vitro, at 35 µM, stronger effect = higher value

Chain of SUMO-conjugating enzyme UBC9 (Homo sapiens) (P63279 whole entry, looked up): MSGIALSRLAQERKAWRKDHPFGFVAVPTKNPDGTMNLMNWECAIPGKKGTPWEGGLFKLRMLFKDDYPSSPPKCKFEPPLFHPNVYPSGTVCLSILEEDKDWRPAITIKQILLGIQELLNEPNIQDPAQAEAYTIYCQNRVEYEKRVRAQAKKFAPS

In the case of `CCOc1ccc(C2/C(=C(/O)c3ccc4c(c3)CC(C)O4)C(=O)C(=O)N2CCCn2ccnc2)cc1` (stereo not given), the inhibition is reported as -13.9% (inactive).
`Cc1ccc(NC(=O)C2CCCN2S(=O)(=O)c2cccc3cccnc23)c(C)c1` (stereo not given) was tested, and the inhibition was 4.8% (inactive).
For `CC(=O)Nc1ccc(S(=O)(=O)Nc2cc(C)cn(Cc3ccc(C)cc3)c2=O)cc1`, the inhibition was 14.3% (inactive).
In the case of `O=C(O)C1CCCCC1C(=O)N1CCN(S(=O)(=O)c2ccc(F)cc2)CC1` (stereo not given), the inhibition is reported as 9.5% (inactive).
`CC(=O)N1CCC(N(C(=O)Nc2ccc(Cl)cc2)C(C)C)CC1` was tested, and the inhibition was 13.1% (inactive).
For `COc1ccc(S(=O)(=O)Nc2ccc(O)c(Sc3nc4ccccc4s3)c2)cc1`, the inhibition was -0.5% (inactive).
With `Cc1ccc2nc(-c3ccncc3)cc(C(=O)Nc3ccncc3)c2c1` the inhibition was -4.4% (inactive).
`O=C(c1cccnc1)N1CCN(S(=O)(=O)c2cccs2)CC1` was tested, and the inhibition was -2% (inactive).
With `Cc1ccc(OCc2n[nH]c(=S)n2-c2ccc(C)cc2)cc1` the inhibition was 3.7% (inactive).
In the case of `Oc1ccc(CNc2ccccc2O)cc1`, the inhibition is reported as 2.9% (inactive).
For `CCOC(=O)CN(C(=O)COc1nc(C)cc(C)c1C#N)c1ccc(Cl)cc1`, the inhibition was 16.2% (inactive).
In the case of `CCC(=O)Nc1c(S(=O)(=O)c2ccccc2)c2nc3ccccc3nc2n1Cc1ccccc1`, the inhibition is reported as 98.2% (active).
`COc1ccc(CN2C3CCCC2CC(NC(=O)c2cccc(F)c2)C3)cc1` (stereo not given) was tested, and the inhibition was 8.9% (inactive).
With `COc1ccc(CN2CC(C(=O)NCCc3ccc(Cl)cc3)CC2=O)cc1` (stereo not given) the inhibition was 10.3% (inactive).
In the case of `CC(NC(=O)Nc1cccc([N+](=O)[O-])c1)c1ccc2c(c1)OCO2` (stereo not given), the inhibition is reported as 3% (inactive).
`CCOC(=O)c1sc2nc(CSc3ccccc3)[nH]c(=O)c2c1C` was tested, and the inhibition was 25.9% (inactive).
In the case of `CC(=O)Nc1ccc(-c2cn3cccnc3n2)cc1`, the inhibition is reported as 55.4% (active) and the inhibition (average of repeat tests) is reported as 53.3%.
`O=C(N/C(=C/c1ccc(Cl)cc1)C(=O)N1CCCCC1)c1ccco1` was tested, and the inhibition was 22% (inactive).
With `CCN(CC)CCCNC(=S)N(CCO)Cc1cc2cc3c(cc2[nH]c1=O)OCO3` the inhibition was 18.4% (inactive).
`COCC(C)OC(=O)c1c(N)n(CCCN2CCOCC2)c2nc3ccccc3nc12` (stereo not given) was tested, and the inhibition was 48.2% (inactive).
With `Cc1c(Cl)cccc1NC(=O)CCC(=O)N/N=C/c1ccco1` the inhibition was -5.3% (inactive).
`CC(C)c1nnc(NC(=O)CCC(=O)N2CCN(c3cccc(Cl)c3)CC2)s1` was tested, and the inhibition was 1.4% (inactive).
For `COc1ccccc1NC(=O)C1CCCN1S(=O)(=O)c1ccc(Cl)cc1` (stereo not given), the inhibition was -4.9% (inactive).
In the case of `c1coc(-c2nc3nc4ccccc4n3nc2-c2ccco2)c1`, the inhibition is reported as 90.5% (active).
`CC1=C(C(=O)OC2CCCCC2)C(c2cccnc2)n2ncnc2N1` (stereo not given) was tested, and the inhibition was -7.1% (inactive).
`CCOC(=O)C1=C(c2ccc(OC)cc2)C(=O)c2ccccc2C1=O` was tested, and the inhibition was 5.9% (inactive).
In the case of `CCOC(=O)c1c(-c2ccccc2)oc2cc(Br)c(O)cc12`, the inhibition is reported as 6.4% (inactive).
`Cc1ccccc1N1CCN(C2CCCN(C(=O)c3cn4c(C)cccc4n3)C2)CC1` (stereo not given) was tested, and the inhibition was -1.6% (inactive).
With `CN(C(=O)COC(=O)c1cc(-c2ccco2)nc2ccccc12)C1CCS(=O)(=O)C1` (stereo not given) the inhibition was 51.3% (active).
With `CCCN1CC=C2C(C#N)=C(N)C(C#N)(C#N)C(c3cc(OC)ccc3OC)C2C1` (stereo not given) the inhibition was 34.3% (inactive).
`COc1ccc(CNC(=O)c2ccc(Br)s2)cc1OC` was tested, and the inhibition was 0.1% (inactive).
`CCN(CC)CCn1c(N)c(S(=O)(=O)c2ccccc2)c2nc3ccccc3nc21` was tested, and the inhibition was 11.7% (inactive).
With `Cc1ccnc(NS(=O)(=O)c2ccc(NC(=O)c3oc4ccc(F)cc4c3C)cc2)n1` the inhibition was 15.4% (inactive).
In the case of `Nc1ccc2nc3c(=O)[nH]c(=S)[nH]c3nc2c1`, the inhibition is reported as 93.4% (active).
With `O=C(Nc1ccccc1N1CCCC1)c1ccc2ccccc2c1` the inhibition was 1.5% (inactive).
In the case of `O=[N+]([O-])c1c(NCCO)cc(Sc2nc3ccccc3s2)c2nonc12`, the inhibition is reported as 90.1% (active).
`Cc1cccc(N=C2NC(=O)/C(=C/c3cn(C)c4ccccc34)S2)c1` was tested, and the inhibition was 12.3% (inactive).
`O=C(Nc1ccc(Br)cc1)c1cc(S(=O)(=O)Nc2ccccn2)ccc1Cl` was tested, and the inhibition was 3.5% (inactive).
`CCc1nn(CCCC(=O)NC(C)c2ccccc2)c(=O)c2cc3occc3n12` (stereo not given) was tested, and the inhibition was 10.2% (inactive).
In the case of `COc1ccc(-c2nn(-c3ccccc3)cc2/C=C2/SC(=S)N(CCCC(=O)O)C2=O)c(C)c1`, the inhibition is reported as 44.1% (inactive).
For `O=c1c(-c2ccccc2)coc2cc(O)ccc12`, the inhibition was 20.1% (inactive).
With `Oc1ccc(C2Nc3cccc4cccc(c34)N2)cc1` the inhibition was 31.7% (inactive).
`Cc1ccc(C2Nc3cccc4cccc(c34)N2)cc1` was tested, and the inhibition was 8.5% (inactive).
`COc1cccc(C(=O)c2cc3ccc(O)cc3oc2=O)c1` was tested, and the inhibition was 16.5% (inactive).
For `N#Cc1ccc(Oc2ccc(C(F)(F)F)cc2NC(=O)c2ccc(F)cc2)cc1`, the inhibition was -26.5% (inactive).
In the case of `CC(C)NS(=O)(=O)c1ccc(OCC(=O)NC2CCCCCC2)cc1`, the inhibition is reported as 2.1% (inactive).
For `CC(C)=CCCC(C)CN1CCC(n2nccc2NC(=O)c2ccccc2)CC1` (stereo not given), the inhibition was 7% (inactive).
For `CCOCc1nnc(NC(=O)CCC2CCCCC2)s1`, the inhibition was 10.6% (inactive).
`Cc1ccc(-n2ncc(C(=O)NC3CC3)c2C2CCN(C(=O)OC(C)(C)C)CC2)c(C)c1` was tested, and the inhibition was -2.6% (inactive).
For `O=C(Nc1ccc(S(=O)(=O)Nc2nccs2)cc1)c1cc(=O)[nH]c2ccccc12`, the inhibition was 30.5% (inactive).
For `Cc1ccc(NS(=O)(=O)c2ccc3c(c2)n(C)c(=O)c(=O)n3C)c(C)c1`, the inhibition was 9% (inactive).
For `Cc1nn(Cc2ccccc2)c(C)c1NS(=O)(=O)c1ccccc1`, the inhibition was 3.7% (inactive).
`Cc1ccc(CNC(=O)Cc2cn(C)c3ccccc23)cc1` was tested, and the inhibition was -1.9% (inactive).
`O=c1oc2cc(O)ccc2cc1-c1ccc(F)cc1` was tested, and the inhibition was 50.3% (active) and the inhibition (average of repeat tests) was 56%.
`CC(C)(C)NC(=O)CN(Cc1cccs1)C(=O)CNS(=O)(=O)c1ccccc1` was tested, and the inhibition was 5.5% (inactive).
`O=C(Nc1ccc(N2CCCC2=O)cc1)c1cncc(Br)c1` was tested, and the inhibition was -7.3% (inactive).
In the case of `CCn1cc(CN2CCN(CC(C)(C)C)C(CCO)C2)c2ccccc21` (stereo not given), the inhibition is reported as 5.7% (inactive).
With `CCc1ccc(-c2cc(C(=O)NCc3ccco3)c3ccccc3n2)s1` the inhibition was 59.3% (active).
With `O=[N+]([O-])c1cc(S(=O)(=O)Nc2cccc(Cl)c2)ccc1N=Nc1c(O)[nH]c2ccccc12` the inhibition was 67.7% (active).
In the case of `COc1ccc(NC(=O)CC(NC(C)c2ccccc2)C(=O)O)cc1` (stereo not given), the inhibition is reported as 6.5% (inactive).
For `Cc1ccc(C)c(NC(=O)NNC(=O)c2ccc3ccccc3c2O)c1`, the inhibition was 4.2% (inactive).
For `O=C(CN1CCN(S(=O)(=O)c2ccc(F)cc2)CC1)NC1CC1`, the inhibition was 8.8% (inactive).
For `O=C(N/N=C/c1cc(Cl)cc([N+](=O)[O-])c1O)C(O)(c1ccccc1)c1ccccc1`, the inhibition was -22% (inactive).
`O=C(O)c1cccc(S(=O)(=O)Nc2ccc(O)cc2Sc2nc3ccccc3s2)c1` was tested, and the inhibition was -14.5% (inactive).
With `O=C(Nc1ccccc1Cl)Nn1cnnc1` the inhibition was 10.4% (inactive).
With `CC(C)(C)c1ccc(NC(=O)NCc2ccco2)cc1` the inhibition was -11.5% (inactive).
With `O=C1/C(=C/c2coc3ccc(O)cc3c2=O)SC(=S)N1c1ccccc1` the inhibition was 57% (active) and the inhibition (average of repeat tests) was 34.2%.
`CC(CC(=O)N1CCN(S(=O)(=O)c2ccccc2)CC1)n1cncn1` (stereo not given) was tested, and the inhibition was 14.6% (inactive).
`CCC(=O)Nc1nnc(S(=O)(=O)N(CC(C)C)c2ccccc2)s1` was tested, and the inhibition was -0.8% (inactive).
In the case of `COC(=O)c1nc2n(n1)C(c1ccc([N+](=O)[O-])cc1)C(C(=O)Nc1ccc(Cl)cc1)=C(C)N2` (stereo not given), the inhibition is reported as 56.7% (active) and the inhibition (average of repeat tests) is reported as 44.5%.
In the case of `CCc1nc2cccnc2n1-c1ccc(C(=O)O)cc1`, the inhibition is reported as 10.1% (inactive).
`COc1cc(/C(=C/c2ccccc2)c2ccccc2)c2c(c1)oc1ccccc12` was tested, and the inhibition was 12.7% (inactive).
For `CC1CCCCC1NC(=O)CSc1nnc(-c2ccncc2)n1CCCN(C)C` (stereo not given), the inhibition was 8.9% (inactive).
For `CC(C)c1ccc2c(c1)c(SC(C)(C)C)c(CC(C)(C)C(=O)O)n2Cc1ccc(Cl)cc1`, the inhibition was 52.2% (active).
In the case of `Cc1c(-c2cccc(Cl)c2)nc2ccccc2c1C(=O)OCC(=O)N(C)C1CCS(=O)(=O)C1` (stereo not given), the inhibition is reported as 0.4% (inactive).
With `Cc1ccc(Nc2nc(Cl)c(C=O)s2)cc1` the inhibition was 16.9% (inactive).
For `COc1ccc(CCNC(=O)CCCCCNC(=O)N2CCn3c2nc2ccccc23)cc1OC`, the inhibition was 15.4% (inactive).
In the case of `CC(=O)NCC(=O)N1CCC(n2nccc2NC(=O)CCCc2ccccc2)CC1`, the inhibition is reported as -2.9% (inactive).
In the case of `CC(C)(C)C(=O)Nc1ccc(-c2cn3cccnc3n2)cc1`, the inhibition is reported as 37.2% (inactive).
`Cc1ccc(N=C2NC(=O)/C(=C/C=C/c3ccco3)S2)cc1C` was tested, and the inhibition was 54.8% (active).
With `CC1CCN(S(=O)(=O)c2ccc3c(c2)n(C)c(=O)n3C)CC1` the inhibition was 6.7% (inactive).
In the case of `CC(=O)N1c2ccc(S(=O)(=O)N3CCC(C(=O)NC4CCCC(C)C4C)CC3)cc2CC1C` (stereo not given), the inhibition is reported as -4.4% (inactive).
In the case of `CC(C)c1nc(CNC(=O)CC2C(=O)NCCN2Cc2cccc(F)c2F)cs1` (stereo not given), the inhibition is reported as -7.6% (inactive).
For `O=C(O)c1ccccc1NC(=O)c1ccccc1-c1ccccc1C(=O)O`, the inhibition was 9% (inactive).
For `COc1ccc(NC(=O)CNC(=O)Cn2ccc3ccccc3c2=O)c(OC)c1`, the inhibition was 7.3% (inactive).
For `COc1ccc(C(=O)CC(=O)c2ccc(C)cc2)c(O)c1`, the inhibition was -0.3% (inactive).
